Reference: PubChem BioAssay (NCATS)
Records with an inconclusive call do not appear. Calls of active or inactive are those of the source. Unless noted, calls follow the shape of the dose curve; as a rule, active = well fitted curve in the direction sought with a large enough effect; inconclusive = small, poorly fitted or top-dose-only effect, or another doubt; inactive = no such curve, though single readings can be large; an effect the other way counts as inactive or inconclusive.

What was measured:
[1] = qHTS for Inhibitors of Plasmodium falciparum (DD2) proliferation (AID 504314);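 also: parasite DNA measured by SYBR Green fluorescence after red cell lysis; plate controls were DMSO vehicle for no effect and artemisinin wells for full effect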
How it was run: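 Erythrocytes infected with P. falciparum Dd2 (0.3% parasitemia, 2.5% hematocrit) exposed to compound 72 h at 37C, 5% CO2. Parasite DNA quantified by SYBR Green fluorescence after saponin/Triton lysis overnight; normalized to 0.29 uM artemisinin and DMSO.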

[2] = qHTS for Inhibitors of Plasmodium falciparum (GB4) proliferation (AID 504315);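 also: 0% = DMSO vehicle and -100% = 0.29 µM artemisinin control; nearly all actives have a fitted effect of over 50% in size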
How it was run: (§1)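 Erythrocytes infected with P. falciparum line (0.3% parasitemia, 2.5% hematocrit final) incubated with compounds 72 h at 37 °C, 5% CO2; SYBR Green lysis buffer added, fluorescence read next day. Normalized to 0.29 uM artemisinin and DMSO.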

[3] = qHTS for Inhibitors of Plasmodium falciparum (7G8) proliferation (AID 504316);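 also: series mostly up to about 6.7 µM; 0% = DMSO vehicle and -100% = 0.29 µM artemisinin full kill; nearly all actives have a fitted effect of over 65% in size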
How it was run: as §1

[4] = qHTS for Inhibitors of Plasmodium falciparum (HB3) proliferation (AID 504318);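 also: 0% = DMSO vehicle and -100% = artemisinin control; nearly all actives have a fitted effect of over 60% in size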
How it was run: as §1

[5] = qHTS for Inhibitors of Plasmodium falciparum (CP250) proliferation (AID 504320);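 also: plate controls were DMSO vehicle for no effect and 0.29 µM artemisinin control for full effect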
How it was run: as §1

[6] = biological target: Atrial natriuretic peptide receptor 1 (Homo sapiens) (UniProt P16066); test: Natriuretic polypeptide receptor (hNpr1) antagonism - Pilot CMLD screen (AID 1347052; calls by dose curve;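 also: HEK293 cells with hNpr1 stimulated by hNppA peptide at 0.1 nM; cGMP level read as GloSensor luciferase luminescence after agonist stimulation; series mostly up to about 9.2 µM; % is scaled to controls: 0 for no effect and ±100 for the full control effect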)
Sequence of Atrial natriuretic peptide receptor 1 (Homo sapiens) (P16066 whole entry, looked up): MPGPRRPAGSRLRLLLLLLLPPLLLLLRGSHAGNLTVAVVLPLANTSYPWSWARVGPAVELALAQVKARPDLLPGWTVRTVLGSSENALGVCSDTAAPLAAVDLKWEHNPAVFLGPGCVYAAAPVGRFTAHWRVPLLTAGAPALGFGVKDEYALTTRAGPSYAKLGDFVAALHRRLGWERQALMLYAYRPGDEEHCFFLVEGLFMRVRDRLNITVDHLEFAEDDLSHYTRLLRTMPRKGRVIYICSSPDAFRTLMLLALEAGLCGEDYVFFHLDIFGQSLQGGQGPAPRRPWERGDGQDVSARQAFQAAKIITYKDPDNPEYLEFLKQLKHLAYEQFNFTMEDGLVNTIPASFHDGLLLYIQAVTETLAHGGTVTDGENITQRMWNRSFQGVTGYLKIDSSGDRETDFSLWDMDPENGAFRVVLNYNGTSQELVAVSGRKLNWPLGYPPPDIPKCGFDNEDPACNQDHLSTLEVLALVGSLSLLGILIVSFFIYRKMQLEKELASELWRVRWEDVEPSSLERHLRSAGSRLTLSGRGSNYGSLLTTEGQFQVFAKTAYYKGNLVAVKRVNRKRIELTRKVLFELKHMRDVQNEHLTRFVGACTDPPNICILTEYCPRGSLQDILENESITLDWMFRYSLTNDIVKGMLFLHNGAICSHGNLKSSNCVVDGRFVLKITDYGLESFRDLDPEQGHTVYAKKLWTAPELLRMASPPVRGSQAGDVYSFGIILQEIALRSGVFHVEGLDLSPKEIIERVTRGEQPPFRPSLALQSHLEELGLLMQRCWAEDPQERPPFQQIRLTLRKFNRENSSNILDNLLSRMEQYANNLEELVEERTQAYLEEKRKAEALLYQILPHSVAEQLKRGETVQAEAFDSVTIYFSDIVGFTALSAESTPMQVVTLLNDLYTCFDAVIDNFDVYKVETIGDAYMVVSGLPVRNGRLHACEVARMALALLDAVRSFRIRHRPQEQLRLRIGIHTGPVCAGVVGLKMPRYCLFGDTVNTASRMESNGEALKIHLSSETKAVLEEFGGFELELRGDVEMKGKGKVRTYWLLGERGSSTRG

CCC=CCCC(OC(=O)c1ccc(Br)cc1)C1=CCCCC1=O (stereo unspecified)
inactive: Potency [1] | Potency [2] | Potency [3] | Potency [4] | Potency [5] | Potency [6]

COc1ccc(-c2nc(-c3ccccc3)oc2Nc2ccc3ccccc3c2)cc1
inactive: Potency [1] | Potency [2] | Potency [3] | Potency [4] | Potency [5] | Potency [6]

CCCCCCCc1cc2ccccc2c2c(C(=O)OCC)c(C(=O)OCC)c(C(=O)OCC)n12
inactive: Potency [1] | Potency [2] | Potency [3] | Potency [4] | Potency [5] | Potency [6]

CCN1C(=S)NC(c2cccc(F)c2)C(C(=O)OC)=C1C (stereo unspecified)
inactive: Potency [1] | Potency [2] | Potency [3] | Potency [4] | Potency [5] | Potency [6]

COc1ccc(O[C@H]2C=C[C@@H](c3ccccc3)O[C@H]2CON=C2[C@H]3CCn4c(=O)n(-c5ccccc5)c(=O)n4[C@@H]3[C@H](O)[C@@H]3O[C@H]23)cc1
inactive: Potency [1] | Potency [2] | Potency [3] | Potency [4] | Potency [5] | Potency [6]

COC(=O)C(C(=O)OC)[C@H]1c2ccccc2[C@@H]2C(=C[C@@H](C)[C@H]3C(=O)N(c4ccccc4)C(=O)[C@H]32)N1C(=O)OC
inactive: Potency [1] | Potency [2] | Potency [3] | Potency [4] | Potency [5] | Potency [6]

CC(C)Nc1oc(-c2ccccc2)nc1-c1ccc(C(F)(F)F)cc1
inactive: Potency [1] | Potency [2] | Potency [3] | Potency [4] | Potency [5] | Potency [6]

COC(=O)[C@@H]1[C@@H](c2ccccc2)NC(=O)N(Cc2ccccc2)[C@@H]1C
inactive: Potency [1] | Potency [2] | Potency [3] | Potency [4] | Potency [5] | Potency [6]

CC(C)[C@@H](OCc1ccccc1)[C@H](C)C=NO[C@H](C)c1cn([C@H](CO)Cc2ccccc2)nn1
inactive: Potency [1] | Potency [2] | Potency [3] | Potency [4] | Potency [5] | Potency [6]

CCOC(=O)NN=C1C[C@@H](O)[C@@H](O)[C@@H]2[C@H]3C(=O)N(c4ccc(F)cc4F)C(=O)[C@@H]3CC[C@H]12
inactive: Potency [1] | Potency [2] | Potency [3] | Potency [4] | Potency [5] | Potency [6]

COC(=O)[C@@H](NC(=O)O[C@@H]1C(=O)c2cc(Br)ccc2O[C@H]1c1cccc(OC)c1)C(C)C
inactive: Potency [1] | Potency [2] | Potency [3] | Potency [4] | Potency [5] | Potency [6]

C[C@@H]1C=CCCO[C@]12C(=O)N(Cc1ccccc1C(F)(F)F)c1ccccc12
inactive: Potency [1] | Potency [2] | Potency [3] | Potency [4] | Potency [5] | Potency [6]

COC(=O)C1(C)C=C(Nc2ccc(OC)cc2)C(=O)N1c1ccc(OC)cc1 (stereo unspecified)
inactive: Potency [1] | Potency [2] | Potency [3] | Potency [4] | Potency [5] | Potency [6]

C=CCN1c2ccccc2[C@]23CCC(=O)N(CC4CC4)C2=NC(C(=O)OC)=C(C(=O)OC)[C@H]13
inactive: Potency [1] | Potency [2] | Potency [3] | Potency [4] | Potency [5] | Potency [6]

C=CCOC(=O)N[C@@H](CC(C)C)C(C(=O)OC)=C(C)NCc1ccccc1
inactive: Potency [1] | Potency [2] | Potency [3] | Potency [4] | Potency [5] | Potency [6]

COC(=O)CC=C[C@@H](C)[C@@H](C=NOCC[C@@H]1C=C[C@H](OC(C)=O)[C@@H](COC(C)=O)O1)NS(=O)(=O)c1ccc(C)cc1
inactive: Potency [1] | Potency [2] | Potency [3] | Potency [4] | Potency [5] | Potency [6]

CC(C)OC(=O)[C@H]1O[C@H](CCCCOCc2ccccc2)[C@@H](C)[C@H]2O[C@H]21
inactive: Potency [1] | Potency [2] | Potency [3] | Potency [4] | Potency [5] | Potency [6]

CCCC[C@]12Cc3cc(C#N)ccc3[C@H](O1)c1c(c3ccccc3oc1=O)O2
inactive: Potency [1] | Potency [2] | Potency [3] | Potency [4] | Potency [5] | Potency [6]

C[C@@H]1C=CCCO[C@]12C(=O)Nc1ccc(O)cc12
inactive: Potency [1] | Potency [2] | Potency [3] | Potency [4] | Potency [5] | Potency [6]

CC1(OC(=O)C2CCCC2)C(=O)C=C2C=C(c3ccsc3)N(CC3CC3)C=C2C1=O (stereo unspecified)
inactive: activity, negative = inhibition [1] -6.74% [at 1.12 µM] | Potency [2] | Potency [3] | Potency [4] | Potency [5] | Potency [6]

CCCC[C@]12Cc3c(ccc4ccccc34)[C@H](O1)c1c(cc(C)oc1=O)O2
inactive: Potency [1] | Potency [2] | Potency [3] | Potency [4] | Potency [5] | Potency [6]

COCCN1C(=O)NC(c2cccc(C(F)(F)F)c2)C(C(C)=O)=C1C (stereo unspecified)
inactive: Potency [1] | Potency [2] | Potency [3] | Potency [4] | Potency [5] | Potency [6]

CCOC(=O)NN=C1C[C@@H](O)[C@@H](O)[C@@H]2[C@H]3C(=O)N(c4cccc(Oc5ccccc5)c4)C(=O)[C@@H]3CC[C@@H]12
inactive: Potency [1] | Potency [2] | Potency [3] | Potency [4] | Potency [5] | Potency [6]

CC1=CC[C@@H](C)O[C@@]2(C1)C(=O)Nc1cccc(Br)c12
inactive: Potency [1] | Potency [2] | Potency [3] | Potency [4] | Potency [5] | Potency [6]

CC1(C)O[C@H]2O[C@H]([C@H](O)CON=C3[C@H]4CCn5c(=O)n(-c6ccccc6)c(=O)n5[C@@H]4[C@H](O)[C@@H]4O[C@H]34)[C@H](O)[C@@H]2O1
inactive: Potency [1] | Potency [2] | Potency [3] | Potency [4] | Potency [5] | Potency [6]

CC1(O)C(=O)C=C2C=C(c3ccc(C#N)cc3)OC=C2C1=O (stereo unspecified)
inactive: Potency [1] | Potency [2] | Potency [3] | Potency [4] | Potency [5] | Potency [6]

COC(=O)[C@H]1O[C@@H](c2cc(OC)c(C)c(OC)c2OCc2ccccc2)[C@H](C)[C@H]2O[C@@]12C
inactive: Potency [1] | Potency [2] | Potency [3] | Potency [4] | Potency [5] | Potency [6]

COC(=O)NCC=Cc1nc(CCCO)co1
inactive: Potency [1] | Potency [2] | Potency [3] | Potency [4] | Potency [5] | Potency [6]

CC1(OC(=O)C2CCCC2)C(=O)C=C2C=C(c3ccsc3)N(CCc3ccccn3)C=C2C1=O (stereo unspecified)
inactive: Potency [1] | Potency [2] | Potency [3] | Potency [4] | Potency [5] | Potency [6]

CCCCn1c(C)cc2c(c1=O)[C@H]1O[C@](c3ccsc3)(Cc3cc(OC)c(OC)cc31)O2
inactive: Potency [1] | Potency [2] | Potency [3] | Potency [4] | Potency [5] | Potency [6]

C=CCOC(=O)N[C@@H](c1coc2ccccc2c1=O)[C@@H](C)C=CCC(=O)OC
inactive: Potency [1] | Potency [2] | Potency [3] | Potency [4] | Potency [5] | Potency [6]

CC[C@@H](c1ccccc1)n1c(=O)n2n(c1=O)[C@H]1[C@H](O)[C@@H]3O[C@H]3C(=NOCc3ccccc3)[C@H]1CC2
inactive: Potency [1] | Potency [2] | Potency [3] | Potency [4] | Potency [5] | Potency [6]

c1ccc(CCc2nc(-c3ccccc3)oc2Nc2ccc3ccccc3c2)cc1
inactive: Potency [1] | Potency [2] | Potency [3] | Potency [4] | Potency [5] | Potency [6]

C=C(CO[C@@H]1C=C[C@@H](c2ccccc2)O[C@@H]1CO)c1ccccc1
inactive: Potency [1] | Potency [2] | Potency [3] | Potency [4] | Potency [5] | Potency [6]

COc1ccc2c(c1)O[C@H](c1ccc3c(c1)OCO3)[C@@H](OC(=O)NCc1ccc3c(c1)OCO3)C2=O
inactive: Potency [1] | Potency [2] | Potency [3] | Potency [4] | Potency [5] | Potency [6]

CCN1C(=O)NC(c2ccccc2)C(C(=O)OC)=C1C (stereo unspecified)
inactive: Potency [1] | Potency [2] | Potency [3] | Potency [4] | Potency [5] | Potency [6]
